The record followed here is PubChem BioAssay AID1852 (Sanford-Burnham Center for Chemical Genomics, 2009).

Among all 2,500 compounds or so, about 1,100 (44%) were called active. The set was probably picked from earlier hits. The list shows a part of the results. Values without a mark were called inactive.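 Rule for the calls: active = inhibition above 50% at 4 µM in the single-point screen; inactive = inhibition of 50% or less.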

One may read the inhibition as the change of the read-out against control, counted positive when it falls.

The assay can be described thus: blockers of TNF-a NF-kB luciferase induction – cell-based, HEK293T NF-kB-Luc, luminescence, selectivity assay for NOD1/NOD2 signaling inhibitor project, primary screen (AID 1852). The settings on record: TNF-a induced, 14 h, at 4 µM, stronger effect = higher value.
`CS(=O)(=O)N1CCC(C(=O)Nc2cccc(Cl)c2)CC1`: the inhibition is 4.2%.

With `O=C(N/N=C/c1ccccn1)c1cc(-c2ccccc2)nc2ccccc12`, the inhibition is 99.1% (active).

As to `O=C1CSc2ccc(C(=O)Nc3cccc(S(=O)(=O)Nc4ccc(Br)cc4)c3)cc2N1`, the inhibition is 63.4% (active). Next, `COc1ccc2cc3c(N)nn(C(=O)c4ccc(F)cc4)c3nc2c1`: 60.6% (active); `O=C(c1[nH]ncc1-c1ccc(Cl)cc1)C1CO1` (centres undefined): 12.8%; `COc1ccc(-c2cn[nH]c2-c2ccc(OCc3ccccc3F)cc2O)cc1OC`: -1.5%.

For `Cc1cc(/C=N/Nc2ncnc(N)c2[N+](=O)[O-])c(C)n1-c1ccccc1`, the inhibition was 3.7%. Take `Cc1cccc(NC(=S)N/N=C/c2ccc([N+](=O)[O-])s2)c1`: the inhibition is 106% (active). Regarding `Cn1cc([N+](=O)[O-])c(C(=O)Nc2nc(-c3ccc(Cl)cc3)cs2)n1`, the inhibition is 43.8%. Next, `COc1ccc(NS(=O)(=O)c2ccc3c(c2)NC(=O)C(C)S3)cc1` (centres undefined): 9.8%.

For `Cc1cnc(NC(=O)C2CC(=O)N(c3cccc(Cl)c3)C2)s1` (centres undefined), the inhibition is 92.4% (active). Turning to `Cc1ccc(C)c(S(=O)(=O)Nc2cc(SCC(=O)O)c(O)c3ccccc23)c1`, the inhibition is 105% (active). On to `O=C(c1ccccc1)N1CCSc2sccc2C1=O`, for which the inhibition was 52.7% (active). As for `Cc1nn(-c2cc(C(F)(F)F)ccc2Cl)c2nc(C(Cl)(Cl)Cl)[nH]c(=O)c12`, the figure is 71.3% (active); as for `Cc1cccc(NC(=O)C2CCN(S(=O)(=O)c3ccc4c(c3)NC(=O)CO4)CC2)c1`, 11.7%. Next, `Cc1ccc(C(=O)N2CCN(c3ccc(NC(=O)c4ccc5c(c4)OCCO5)cc3)CC2)cc1`: 84.2% (active); `CCC(C(=O)Nc1cccnc1)c1ccccc1` (centres undefined): 3.6%; `O=C(COc1nsnc1N1CCOCC1)Nc1ccc(Br)cc1`: 4.1%. As for `Nc1ncnc(NCc2ccc(F)cc2)c1[N+](=O)[O-]`, the inhibition is 60.6% (active). Next, `CCCCN(CC)S(=O)(=O)c1ccc(C(=O)Nc2nnc(-c3cccs3)o2)cc1`: 59.1% (active); `COc1ccc(NC(=O)c2cc(N3C(=O)C4C5CCC(C5)C4C3=O)ccc2Cl)c(OC)c1` (centres undefined): 30.6%. Next, `O=C(O)CSc1ncnc2sc3c(c12)CCCC3`: 31.1%; `O=C(CCl)Nc1cc(S(=O)(=O)N2CCCCCC2)ccc1Cl`: 17.6%.

Consider `Cn1c(-c2ccccc2)c(C(=O)CCl)c2ccccc21`, for which the inhibition was 76.3% (active). Next, `O=C(NC(=C(Cl)Cl)S(=O)(=O)c1ccc(Cl)cc1)c1ccccc1`: 97.1% (active). Next, `Cc1ccc(N=c2c([N+](=O)[O-])nn(-c3ccc4c(c3)OCCO4)n2O)cc1F`: 0.1%; `CC(C)Cn1c(N)c(C(=O)CSc2ccc3c(c2)OCCO3)c(=O)n(C)c1=O`: 82.1% (active); `CN(C)S(=O)(=O)Oc1ccc(C(=O)Nc2cccc(C(F)(F)F)c2)cc1`: 36.5%. As for `CCN1CCN(Cc2ccc(NC(=O)c3ccc(C)c(NC(=O)c4ccno4)c3)cc2C(F)(F)F)CC1`, the figure is -16.6%; as for `CCS(=O)(=O)c1ncc(Cl)c(C(=O)Nc2ccc(C)cc2)n1`, 99.2% (active); as for `CN(C)c1ccc(C(C(=O)NCc2ccccc2)N(Cc2ccco2)C(=O)c2snc(C(N)=O)c2N)cc1` (centres undefined), 11.8%.

Consider `COc1cc(/C=C/C(=O)c2ccc(C)cc2)ccc1OCC#N`, for which the inhibition was 19.5%. Consider `CCOc1ccc2c(c1)C(=NNC(=O)c1ccncc1)c1cc(OCC)ccc1-2`, for which the inhibition was 106% (active). Next, `COc1ccccc1NC(=O)CSc1nnc(Cc2cccn2C)n1-c1ccc(F)cc1`: -5.9%. As for `N#CCc1ccc(NC(=O)c2ccc(CN3CCc4ccccc4C3)cc2)cc1`, the figure is 58.1% (active). Next, `Nc1[nH]nc2ncc3cc4ccccc4nc3c12`: 36.8%; `O=C(NCc1ccco1)c1nc2c(nnn2Cc2ccccc2Cl)c(=O)[nH]1`: 78.4% (active); `N=C1SCC(=O)N1c1ncc(Cc2ccc(F)cc2)s1`: 109% (active). As for `Cc1ccc2cccc(NS(=O)(=O)c3ccccc3)c2n1`, the inhibition was 62.8% (active). For the compound `C=CS(=O)(=O)c1ccc(Oc2ccc(S(=O)(=O)C=C)cc2)cc1`, the inhibition is 103% (active). As for `CC(=O)c1cccc(NS(=O)(=O)c2ccc(-c3cnc(C4CC4)o3)cc2)c1`, the figure is 66.3% (active); as for `CN1/C(=C\C=[N+](C)c2ccccc2)C(C)(C)c2ccccc21`, 49.5%. As for `COc1ccc(C)cc1NC(=O)CSc1ccc(-c2sc(C)nc2C)nn1`, the figure is 21.8%; as for `Cc1ccc(S(=O)(=O)Nc2ccc(O)c3ccccc23)c(C)c1`, 92.3% (active); as for `O=C(Nc1ccccc1C(=O)Nc1nnc(C(F)(F)F)s1)c1ccccc1Cl`, 86.7% (active). Next, `COc1ccccc1C1/C(=C(/O)c2ccc(OC(C)C)cc2)C(=O)C(=O)N1c1cc(C)on1` (centres undefined): 35.4%.

In the case of `Cc1c(CCC(=O)O)c(=O)oc2c(C)c(OCc3ccccc3Cl)ccc12`, the inhibition is 17.1%.

In the case of `COc1ccc(C)cc1NC(=O)CSc1ccc(-c2ccco2)nn1`, the inhibition is -4.4%. `COc1cccc(C(=O)/C=C/c2ccc(OCC#N)c(OC)c2)c1`: the inhibition is -58.9%. For `COc1cc(C)c(Br)cc1S(=O)(=O)NCc1ccncc1`, the inhibition was 30.4%. As for `COC(=O)c1ccccc1NC1=C/C(=N\S(=O)(=O)c2cccs2)c2ccccc2C1=O`, the figure is 99.7% (active). As for `O=C(Nc1ccc(N2CCN(C(=O)c3ccccc3F)CC2)cc1)c1cncc(Br)c1`, the figure is 72.9% (active); as for `Cc1ccccc1-n1cnc2c(sc3nc(N4CCOCC4)c4c(c32)CCCC4)c1=O`, 18.7%. As for `COc1cccc(OCCOc2ccc(/C=C3\C(=N)N4N=C(S(C)(=O)=O)SC4=NC3=O)cc2OC)c1`, the inhibition was -57.6%.

For the compound `COc1ccc(Cn2c(O)c(C=Nc3ccccc3C(=O)O)c3ccccc3c2=O)cc1`, the inhibition is 69.6% (active). Next, `Cc1ccc(NC(=O)c2nc(S(=O)(=O)Cc3ccccc3C)ncc2Cl)cc1C`: 5.2%; `COc1ccc(S(=O)(=O)N2CCCC(C(=O)NCc3ccncc3)C2)cc1Cl` (centres undefined): 8.9%; `CCCCCc1ccc(OCCCC[n+]2ccc(C)cc2)c(CCCCC)c1`: 6.6%. Next, `Cc1ccc(/C=N/Nc2ccc(C(=O)O)cc2)s1`: 44.7%. Take `Cc1ccccc1NC1=C/C(=N\S(=O)(=O)c2ccc(C(=O)O)cc2)c2ccccc2C1=O`: the inhibition was 104% (active).

As for `Oc1c(CN2CCN(c3ccccc3)CC2)cc(Br)c2cccnc12`, the inhibition is 15.7%. As for `O=C(N/N=C/c1ccc(O)cc1O)c1ccncc1`, the figure is 28.2%.

Consider `COc1c(C)cc(C(=O)C2CCCN(C(=O)CCc3scnc3C)C2)cc1C` (centres undefined), for which the inhibition is 27.3%. As for `CCN1/C(=C/c2cccc[n+]2C)Sc2ccc(OC)cc21`, the figure is 50.4% (active).
